Records with an inconclusive call do not appear. A call without a number means that no potency is given here. A number with no mark means an inactive call. Activity calls are given as the source filed them. Calls come from the whole dose curve; as a rule, active = well fitted cell-killing curve with a large enough effect in the repeat runs; inconclusive = weak or mixed curves, or effect the other way; inactive = flat fitted curve, though single readings scatter.

This test is described as follows: Caspase-3/7 induction in HepG2 cells by small molecules, qHTS cell viability counter screen (AID 1346981). Note: nearly all actives have a fitted effect of over 30% in size. As to conditions: CellTiter-Fluor fluorescence, 17 h; series mostly up to 92.4 µM. From the text: U.S. Tox21 Program National Center for Advancing Translational Sciences [NCATS] NIH Chemical Genomics Center [NCGC] U.S. Environmental Protection Agency [EPA] National Institutes of Environmental Health Sciences [NIEHS] National Toxicology Program [NTP] U.S. Food and Drug Administration [FDA] Tox21 Assay Overview: Apoptosis is a process of programmed cell death and plays a central role in the development of multicellular organisms. It is a highly regulated process and induces cell death by activating caspases, which are the members of cysteine aspartic acid-specific protease (caspase) family. Caspases involved in apoptosis are classified by their mechanism of action as initiator caspases (caspase-2, -8, -9 and -10) and executioner caspases (caspase-3, -6, and -7). Inhibition of apoptosis results in number of cancers, autoimmune diseases, inflammatory diseases and viral infection. To identify small molecule compounds that induce apoptosis, a homogeneous, luminescent Caspase-Glo 3/7 assay was used. Wild type HepG2 cells were used to screen Tox21 libraries for identifying caspase-3/7 activity inducers. Also cytotoxicity of the compounds was tested in parallel by measuring the cell viability using CellTiter-Fluor assay system in the same wells.
Tox21 Assay Protocol Summary: HepG2 cells were dispensed at 2,000 per well in 5uL of culture medium into white solid bottom 1536-well plates (Corning Life Sciences, Corning, NY) using a Multidrop Combi (Thermo Scientific, Waltham, MA) dispenser. The assay plates were incubated at 37 C and 5% CO2 for 5hr, and then 23nL of compounds dissolved in DMSO and positive control were transferred using a Pintool station ([…], San Diego, CA). The assay plates were incubated at 37C and 5% CO2 for 17hr. For cytotoxicity read, after 16hr incubation at 37C, 1uL CellTiter-Fluor reagent (Promega Corporation, Madison, WI) was added to each well of the assay plates using Flying Reagent Dispenser (FRD, Aurora Discovery, San Diego, CA). After 1hr incubation at 37C and 5% CO2, the fluorescence signal was quantified using a ViewLux plate reader (PerkinElmer, Shelton, CT).
Background: In qHTS, concentration-response curves come from the screen itself.
For the molecule `NC(=O)Cc1cccc2ccccc12`, the Potency result is “inactive”. Consider `CCCCCC(C)N` (stereo not given), for which the Potency result was “inactive”. The same measure, in the same setting: under `c1ccc2sc(SN3CCOCC3)nc2c1` stands “inactive”; under `Cc1c(N)c(=O)n(-c2ccccc2)n1C`, “inactive”.

As to `C[N+](C)(C)CCCCCCCCCC[N+](C)(C)C`, the Potency result is “inactive”.

Turning to `CCN1C=CN(C)C1C` (stereo not given), the Potency result was “inactive”. Still for that read-out and setting: under `CCCCOC(=O)CCC(C)=O` stands “inactive”. On the same count and under the same terms, under `Nc1ccncc1N` stands “inactive”; under `CC(C)[C@H]1CC[C@@H](C)CC1=O`, “inactive”. Same read-out and setting: for `CC(=O)Nc1ccc(OCC(O)CNC(C)C)cc1` (stereo not given) the value was “inactive”; for `COC(=O)C1=C(C)NC(C)=C(C(=O)OC(C)C)C1c1cccc2nonc12` (stereo not given), “inactive”; for `C=COCC1CCC(COC=C)CC1` (stereo not given), “inactive”. Turning to `Cc1ncc(COP(=O)(O)O)c(C=O)c1O`, the Potency result was “inactive”. The same measure, in the same setting: under `CCCCc1ccc2c(n1)[C@@H](c1ccc(OC)cc1C[C@H](C)C(=O)O)[C@H](C(=O)O)[C@H]2c1ccc2c(c1)OCO2` stands “inactive”.

Take `C[N+]1(CC2COC(c3ccccc3)(c3ccccc3)O2)CCCCC1` (stereo not given): the activity change, negative = cytotoxicity is 9.88% [at 19 µM]. `C[N+]1(C)[C@@H]2CC(OC(=O)[C@H](CO)c3ccccc3)C[C@H]1[C@@H]1O[C@@H]12` (stereo not given in full): the Potency entry was “inactive”. The same measure, in the same setting: under `Cc1ccccc1N=C(N)N=C(N)N` stands “inactive”. In the case of `Cc1ccc(C(=O)c2ccccc2)cc1`, the Potency entry was “inactive”.

Regarding `CN1CC(=O)N/C1=N/C(=O)Nc1cccc(Cl)c1`, the Potency entry is “inactive”. The same measure, in the same setting: under `CC[N+](CC)(CC(=O)Nc1c(C)cccc1C)Cc1ccccc1` (tested in a mixture with another compound) stands “inactive”. On the same count and under the same terms, for `COc1cc(-c2ccc(=O)[nH]n2)ccc1OC(F)F` the value was “inactive”; for `O=S(=O)(O)c1cccc2c(S(=O)(=O)O)cccc12`, “inactive”.

Regarding `C[N+](C)(CCOc1ccccc1)Cc1cccs1`, the Potency entry was “inactive”. Still for that read-out and setting: for `O=CN(CCO)CCO` the value was “inactive”. Same read-out and setting: under `CCN[C@H]1C[C@H](C)S(=O)(=O)c2sc(S(N)(=O)=O)cc21` stands “inactive”; under `CO[Si](C)(OC)c1ccccc1`, “inactive”; under `Clc1cc(Cl)cc(Cl)c1`, “inactive”. The same measure, in the same setting: under `CC1(C)[C@@H]2CC[C@@]1(C)[C@H](O)C2` stands “inactive”; under `CC(N)C12CC3CC(CC(C3)C1)C2` (stereo not given), “inactive”.

Turning to `CC(C)(C)OC(=O)c1cccc(N)c1`, the Potency result is “inactive”. On the same count and under the same terms, under `O=C(O)Cc1csc(-c2ccc(Cl)cc2)n1` stands “inactive”.

Consider `Cc1nc2ccc(CN(C)c3ccc(C(=O)N[C@@H](CCC(=O)O)C(=O)O)s3)cc2c(=O)[nH]1`, for which the Potency entry is “inactive”. Still for that read-out and setting: for `O=S(=O)(O)c1cccc2ccccc12` the value was “inactive”; for `Cc1ccc(C(=O)c2ccc(CC(=O)O)n2C)cc1`, “inactive”; for `NO`, “inactive”.

Consider `C[N+]1(C)CCCC(OC(=O)C(O)(c2ccccc2)c2ccccc2)C1` (stereo not given), for which the Potency entry was “inactive”. On to `CCCCc1nc(Cl)c(CO)n1Cc1ccc(-c2ccccc2-c2nn[nH]n2)cc1`, for which the Potency result was “inactive”.

Consider `O=S(=O)(O)c1cccc(S(=O)(=O)O)c1`, for which the Potency entry is “inactive”.

Take `O=C(O)CNC(=O)c1ccccc1`: the Potency entry was “inactive”. On the same count and under the same terms, under `C=CCCCCCCCCC(=O)OCC` stands “inactive”.

The values above are taken from PubChem BioAssay (Tox21).
